Cycloheximide cs: affects cycloheximide protein synthesis inhibition readout, counter-screen. max response, %. AID 2314. 12% of 300,000 active. cell reporter, cycloheximide protein synthesis inhibition counterscreen; in the data active = max response mostly above about 13%, no sharp cut-off; inactive = mostly below about 14%; note: read at 38.3 µM for the half of the compounds with a filed dose; 0% is about no effect
Shiga toxin inh: Shiga toxin inhibition; Vero cells, Shiga toxin protein synthesis inhibition reporter; inhibition, % at 38.7 µM; 9.2% of 290,000 active; AID 2315; in the data active = inhibition mostly above about 28%, no sharp cut-off; inactive = mostly below about 43%; note: 0% is about no effect
LmPK inhibitor: blocks Leishmania mexicana pyruvate kinase activity; purified LmPK, Kinase-Glo ATP luminescence, 1 h; Potency, µM (doses to about 57.5 µM), for inactives: top-dose activity change, negative = inhibition, usual class: inhibitors; 0.37% of 290,000 active; note: potency is the fitted concentration of half-maximal effect; % is set by controls: 0 for no effect and ±100 for the full control effect
Target sequence (Q27686 whole entry, looked up): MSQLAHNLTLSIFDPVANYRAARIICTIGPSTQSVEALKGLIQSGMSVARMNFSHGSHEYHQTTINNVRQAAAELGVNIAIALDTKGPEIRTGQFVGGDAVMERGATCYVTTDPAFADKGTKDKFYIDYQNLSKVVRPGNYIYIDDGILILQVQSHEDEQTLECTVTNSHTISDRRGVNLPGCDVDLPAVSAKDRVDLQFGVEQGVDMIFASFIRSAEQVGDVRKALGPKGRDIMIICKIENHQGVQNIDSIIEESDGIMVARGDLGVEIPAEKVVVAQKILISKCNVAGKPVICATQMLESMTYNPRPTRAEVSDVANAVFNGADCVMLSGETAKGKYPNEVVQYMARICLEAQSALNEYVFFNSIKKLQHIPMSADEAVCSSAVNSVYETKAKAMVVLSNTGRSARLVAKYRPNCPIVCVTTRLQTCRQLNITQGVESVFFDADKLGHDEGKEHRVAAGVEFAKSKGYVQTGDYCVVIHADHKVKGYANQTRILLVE
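qHTS format; LmPK 0.1 nM; substrates PEP 0.5 mM and ADP 0.1 mM. One-hour room-temperature incubation, then coupled luciferase luminescence; 0.5 nM enzyme wells mark activation.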
TbPYK inhibitor: T. brucei pyruvate kinase inhibition. AID 624173. Potency, µM (top dose mostly 76.8 µM), for the others: top-dose activity, negative = inhibition, hits mostly inhibitors. TbPYK enzyme, Kinase-Glo Plus ATP luminescence, 45 min. 0.12% of 410,000 active; note: potency is the fitted concentration of half-maximal effect; % is set by controls: 0 for no effect and ±100 for the full control effect; nearly all actives have a fitted effect of over 50% in size
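Quantitative HTS: titrated library compounds versus trypanosomal pyruvate kinase in TEA buffer (pH 7.2) containing KCl, MgCl2, BSA and Tween-20. Reactions were initiated with ADP, 130 uM final. Kinase-Glo Plus luminescence was read after 45 min at RT.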
NS1 inh: inhibitors of influenza NS1 protein function; Potency, µM (highest dose often 46.1 µM), without a hit: at the top dose activity, positive = more growth; 0.4% of 270,000 active; AID 2326; calls by dose curve; note: potency is the fitted concentration of half-maximal effect; actives are rising curves; nearly all actives have a fitted effect of over 50% in size
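A cell-based growth assay was used: compounds that relieve NS1-induced slow growth of budding yeast raise OD600. Assay medium was yeast nitrogen base with ammonium sulphate and -URA supplement, pH 6.0, with 2% galactose.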
SARS PLpro yeast: inhibitors of SARS-CoV papain-like protease in yeast | AID 485353 | Potency, µM (top dose mostly 32.9 µM), without a hit: at the top dose activity, positive = growth rescue, usual class: activators | 0.19% of 330,000 active | S. cerevisiae expressing SARS-CoV PLpro, growth rescue; calls by dose curve; note: potency is the fitted concentration of half-maximal effect; 0% is about no effect; nearly all actives have a fitted effect of over 55% in size
* = called active by the depositor; ? = inconclusive; / = not tested or not shown; + = active, no number; [ ] = remark or other dose. The entries come from a sample that favours hits as a whole. Unless noted, calls come from the whole dose curve; as a rule, active = well fitted curve in the direction sought with a large enough effect; inconclusive = small, poorly fitted or top-dose-only effect, or another doubt; inactive = no such curve, though single readings can be large; an effect the other way counts as inactive or inconclusive.

SMILES | Cycloheximide cs | Shiga toxin inh | LmPK inhibitor | TbPYK inhibitor | NS1 inh | SARS PLpro yeast
COc1ccc(NC(=O)c2cc(-c3ccco3)on2)cc1 | 60.7* | 89.2* | 13.1% | -10.7% | / | -0.2%
O=C(N/N=C/c1ccc(OC(=O)c2ccco2)cc1)c1ccccn1 | 27.3* | 39.4* | -10.1% | -5.7% | -22.7% | -0.5%
O=Cc1ccc(OCc2ccc3ccccc3c2)cc1 | 54.1* | / | 0.8% | -1.6% | -16.8% | 1.2%
O=[N+]([O-])c1cccnc1Sc1ccc(Cl)cc1 | -7.4 | 23.9 | 0.0% | 3.6% | 2.8% | -1.6%
CN[C@@H]1CCc2[nH]c3ccc(C(N)=O)cc3c2C1 | / | / | / | -5.9% | / | /
CCN(CC)CCCNC(=O)c1nn(C)c2c1CS(=O)(=O)c1ccccc1-2 | / | / | / | 1.1% | / | /
Cc1cc(C)n2nc(SCC(=O)c3ccccc3)nc2n1 | 14.4* | 33.3 | -11.6% | -1.3% | -3.6% | -3.1%
CCC(C)NC(=O)/C=C1\Sc2ccccc2NC1=O (centres undefined) | 12.8* | 40.2 | 1.8% | -12.2% | 5.6% | 19.0%
CCC1CCC/C1=N\NC(=O)c1ccoc1C (centres undefined) | 37.8* | 86.5* | -11.3% | 2.7% | 5.3% | -2.0%
O=C(COc1ccccc1)N/N=C/c1ccc([N+](=O)[O-])o1 | 10.9* | 9.1 | -4.7% | -4.0% | -16.7% | -9.4%
CCOCCCN(C)C1CCN(C(=O)c2oc3ccccc3c2NC(=O)COc2ccc(F)cc2)CC1 | -5.7 | -5.7 | -4.7% | -4.7% | -0.7% | -1.9%
CCOC(=O)COc1ccc(S(=O)(=O)Nc2ccc3c(c2)OCCO3)cc1 | 17.6* | 16.4 | 0.8% | 2.9% | -7.0% | -1.3%
COCCn1c(-c2ccc(OC)cc2)nc2ccccc21 | 15.7* | -1.4 | -8.3% | -0.4% | -57.4% | -11.5%
O=c1nc2c(-c3ccccc3F)n[nH]n2c2ccccc12 | 20.3* | 80.2* | -13.9% | 4.7% | -49.5% | 1.7%
CN(Cc1ccccc1C#N)S(=O)(=O)c1cccs1 | 7.3 | 34.4 | 6.9% | -25.8% | -5.3% | -3.3%
CCCCn1c(N)c(N(CCC(C)C)C(=O)CC2CCCCC2)c(=O)[nH]c1=O | / | / | / | -12.3% | / | 0.2%
CC(C)(C)NC(=O)CN(C(=O)C1CSC(=O)C1)c1ccc2c(c1)OCCO2 (centres undefined) | 35.8* | 33.9* | -3.6% | -4.5% | 5.2% | 0.6%
COC(=O)c1ccc(COn2nnc3ccccc32)cc1 | 39.4* | 97.0* | -17.9% | -0.8% | / | -6.6%
C/C(=N\NC(=O)c1c(Br)c(C)nn1C)c1cccc(NC(=O)c2ccccc2C)c1 | -3.1 | 60.4 | 0.2% | 8.9% | -28.7% | 1.2%
Cc1ccc(CSc2nc3ccccc3c(=O)[nH]2)cc1 | 38.0* | 35.0 | -0.6% | 0.6% | / | -4.9%
Cc1nc(C(F)(F)F)ccc1C(=O)N1CCCCC1 | 0.7 | -5.2 | -10.7% | 1.4% | 3.6% | 0.6%
COc1ccc(CNC(=O)C2CCN(C(=O)Cc3ccccc3)CC2)cc1 | -1.4 | 4.0 | 1.8% | 2.5% | -2.7% | 1.1%
COc1ccc(CN(C(=O)c2cc3ccccc3oc2=O)C2CCS(=O)(=O)C2)cc1 (centres undefined) | 32.0* | 61.9* | -1.4% | 2.7% | -4.1% | 3.5%
CCOC(=O)c1ccccc1NC(=O)c1cnn(-c2ccc(OC)cc2)c1C1CCN(C(=O)OC(C)(C)C)CC1 | / | / | / | -8.9%[15.4 µM] | / | /
CCc1ccc(NC(=O)N(CCN2CCOCC2)Cc2ccc3c(c2)CCCN3CC)cc1 | 25.5* | 37.5 | 1.3% | -8.9% | -8.5% | ?
SMILES | Cycloheximide cs | Shiga toxin inh | LmPK inhibitor | TbPYK inhibitor | NS1 inh | SARS PLpro yeast
COC(=O)C1=C(c2ccccc2)c2ccccc2S(=O)(=O)N1CC(=O)Nc1ccccc1Cl | / | / | / | 0.5% | / | /
CC(=O)NCC(=O)OCC(=O)Nc1nc(-c2ccccc2)cs1 | 16.3* | 63.4* | 0.1% | 1.6% | / | 1.1%
O=C1C(=O)N(c2cccc(Cl)c2)C(c2ccccc2[N+](=O)[O-])/C1=C(\O)c1ccccc1 (centres undefined) | 18.7* | 37.1 | -0.7% | 1.2% | -11.6% | -12.2%
Cc1ccc(C(=O)c2oc3nc(C)cc(C)c3c2N)cc1 | 12.7 | 5.7 | 0.1% | -27.1% | -14.1% | -0.9%
O=C(c1ccc2c(c1)N(Cc1ccc(F)cc1)C(=O)c1ccccc1S2(=O)=O)N1CCC(Cc2ccccc2)CC1 | / | / | / | 3.4% | / | /
CCOC(=O)N1CCN(C(=O)C2CCC(=O)N(CCc3ccccc3)C2)CC1 (centres undefined) | / | / | / | 1.2% | / | /

Screening results (PubChem BioAssay)
